Measured values taken from PubChem BioAssay (Tox21).
Unmarked numbers belong to inactive results. Inconclusive results are not listed. The source made the active and inactive calls. Calls come from the whole dose curve.

assay: qHTS assay to identify small molecule agonists of the sonic hedgehog signaling (Shh) pathway (AID 1259368); settings: NIH/3T3 Gli1-Luc reporter, luciferase, 24 h; series mostly up to 92.4 µM; activity change: at the top concentration;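 note: NIH/3T3-derived 3T3Gli1-Luc cells carrying a stable Gli1-driven firefly luciferase reporter; nearly all actives have a fitted effect of over 15% in size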
Summary of the method: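 3T3Gli1-Luc (NIH/3T3 clone, stable Gli1-Luc); 4 hr pre-incubation, then cpd in DMSO 24 hr, 37 C/5% CO2; luciferase reagent 30 min RT; luminescence.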
% is set by controls: 0 for no effect and ±100 for the full control effect.

Row | Compound | activity change
1 | CCOC(=O)OC(=O)OCC | 0.0806% (inactive)
2 | CCCCCCCCc1ccc(Nc2ccc(CCCCCCCC)cc2)cc1 | 0.113% [at 42.5 µM, active compounds read high] (inactive)
3 | Cc1cccc2c1ccc1ccccc12 | 1.03% (inactive)
4 | C=C(C)C1CCC(C)CC1O (stereo not given) | -0.287% (inactive)
5 | C=C1CC[C@H]2O[C@]2(C)CC[C@@H]2[C@@H]1CC2(C)C | -1.68% (inactive)
6 | NC(=O)C1CO1 (stereo not given) | -0.245% (inactive)
7 | Cc1c[nH]c(=O)[nH]c1=O | -1.49% (inactive)
8 | NCc1ccco1 | -0.0788% (inactive)
9 | CCc1c(C)cc(N)c(CC)c1N | 1.71% (inactive)
10 | O=C1OCc2ccccc21 | -1.22% (inactive)
11 | Nc1c(Br)cc([N+](=O)[O-])cc1Br | 0.0891% (inactive)
12 | CC(C=O)c1ccccc1 (stereo not given) | -0.27% (inactive)
13 | CCOC(=O)[C@H](O)[C@@H](O)C(=O)OCC | -0.417% (inactive)
14 | CSc1nnc(C(C)(C)C)c(=O)[nH]1 | -2.25% (inactive)
15 | CCc1cccc(C)c1N(C(=O)C(=O)O)C(C)COC (stereo not given) | 0.566% (inactive)
16 | Cc1ccc2n[nH]nc2c1 | -0.0368% (inactive)
17 | CCCC(C)C=O (stereo not given) | -1.3% (inactive)
18 | C/C(=C\c1ccc(C(=O)O)cc1)c1ccc2c(c1)C(C)(C)CCC2(C)C | 3.3% [at 42.5 µM, active compounds read high] (inactive)
19 | O=C(NCc1ncc(C(F)(F)F)cc1Cl)c1c(Cl)cccc1Cl | 4.32% (inactive)
20 | C=CC(C)(C)O | -0.918% (inactive)

assay: qHTS assay to identify small molecule antagonists of the sonic hedgehog signaling (Shh) pathway (AID 1259369); settings: NIH/3T3 Gli1-Luc reporter, Shh antagonist, luminescence 24 h; series mostly up to 92.4 µM; activity change, negative = inhibition: at the top concentration; note: nearly all actives have a fitted effect of over 45% in size; note: potency is the fitted concentration of half-maximal effect
Summary of the method: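 3T3Gli1-Luc, conditioned-medium-stimulated, 24hr cpd, 37C/5% CO2; Gli1-driven firefly Luc luminescence after 30min RT with luciferase reagent. Cells plated 4hr before cpd.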

Row | Compound | activity change, negative = inhibition | Potency
21 | CCOC=C(C(=O)OCC)C(=O)OCC | 4.81% (inactive) | 
22 | O=C1CCC(=O)N1 | -2.74% (inactive) | 
23 | CCc1cccc(C)c1N(C(=O)CS(=O)(=O)O)C(C)COC (stereo not given) | 9.62% (inactive) | 
24 | O=[N+]([O-])c1ccc(CO)cc1 | -5.67% (inactive) | 
25 | CN[C@H]1CC[C@@H](c2ccc(Cl)c(Cl)c2)c2ccc(S(N)(=O)=O)cc21 |  | 3.06 µM (active)
26 | C=CC(=O)OCCOC1C2CCC1C1CC=CC12 (stereo not given) | 6.04% [at 19 µM] | 
27 | Cc1ccc2sc3cccc(C)c3c2c1 | 12.7% (inactive) | 
28 | Cc1cc(C)c(O)c(C(C)(C)C)c1 | 1.45% (inactive) | 
29 | CCN(CC)c1ccc(C=O)cc1 | -14.3% (inactive) | 
30 | O=C1CCCCCCCCCCCCCC1 | 21.8% (inactive) | 
31 | Cc1ccc(C=O)cc1 | 23.1% [at 42.5 µM] (inactive) | 
32 | SC1CCCCC1 | 3.74% (inactive) | 
33 | CC(C)C(=O)C(C)C | 12.1% (inactive) | 
34 | CCc1cccc(CC)c1 | 18.2% (inactive) | 
35 | Clc1ccc2c(Cl)ccnc2c1 | -11.6% (inactive) | 
36 | CCC1(C)C(=O)N(Cl)C(=O)N1Cl (stereo not given) | -5.58% (inactive) | 
37 | CSc1ccc(O)cc1C |  | 13.7 µM (active)
38 | Nc1ccc(F)c([N+](=O)[O-])c1 | -7.57% (inactive) | 
39 | O=c1[nH]cccc1O | 18.5% (inactive) | 
40 | C/C=C/C(=O)OCC(C)C | -2.52% (inactive) | 

Row | Compound | activity change, negative = inhibition | Potency
41 | CCOC(=O)OC(=O)OCC | 6.62% (inactive) | 
42 | CCCCCCCCc1ccc(Nc2ccc(CCCCCCCC)cc2)cc1 | 1.23% [at 42.5 µM] (inactive) | 
43 | Cc1cccc2c1ccc1ccccc12 | 38.6% (inactive) | 
44 | C=C(C)C1CCC(C)CC1O (stereo not given) | -19.6% (inactive) | 
45 | C=C1CC[C@H]2O[C@]2(C)CC[C@@H]2[C@@H]1CC2(C)C | -1.13% (inactive) | 
46 | NC(=O)C1CO1 (stereo not given) | 20.4% (inactive) | 
47 | Cc1c[nH]c(=O)[nH]c1=O | 5.56% (inactive) | 
48 | NCc1ccco1 | 18.2% (inactive) | 
49 | CCc1c(C)cc(N)c(CC)c1N | -14.9% (inactive) | 
50 | O=C1OCc2ccccc21 | 4.32% (inactive) | 
51 | Nc1c(Br)cc([N+](=O)[O-])cc1Br | -9.38% (inactive) | 
52 | CC(C=O)c1ccccc1 (stereo not given) | -18.3% (inactive) | 
53 | CCOC(=O)[C@H](O)[C@@H](O)C(=O)OCC | -9.34% (inactive) | 
54 | CSc1nnc(C(C)(C)C)c(=O)[nH]1 | -12.6% (inactive) | 
55 | CCc1cccc(C)c1N(C(=O)C(=O)O)C(C)COC (stereo not given) | 24.5% (inactive) | 
56 | Cc1ccc2n[nH]nc2c1 | -10.9% (inactive) | 
57 | CCCC(C)C=O (stereo not given) | 0.86% (inactive) | 
58 | C/C(=C\c1ccc(C(=O)O)cc1)c1ccc2c(c1)C(C)(C)CCC2(C)C | 20.3% [at 42.5 µM] (inactive) | 
59 | O=C(NCc1ncc(C(F)(F)F)cc1Cl)c1c(Cl)cccc1Cl | -3.06% (inactive) | 
60 | C=CC(C)(C)O | -1.59% (inactive) | 
